Source: PubChem (National Center for Advancing Translational Sciences (NCATS))
G9a inh – inhibitors of human histone lysine methyltransferase G9a; Q96KQ7; G9a H3K9 monomethylation, AlphaScreen, 2 h; Potency, µM (doses to about 102 µM), without a hit: top-dose activity, negative = inhibition, actives largely listed as inhibitors; 350,000 compounds, 8.8% hits; further: on the % scale 0 is the no-effect control and ±100 the full control effect; nearly all actives have a fitted effect of over 75% in size
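Quantitative HTS format: methyltransferase activity on a biotin-tagged H3K9 peptide is measured by AlphaScreen, using a rabbit anti-monomethyl-H3K9 antibody with streptavidin donor and anti-IgG acceptor beads. Final levels are 20 nM enzyme, 500 nM peptide, 20 uM SAM; 2 h RT.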
Sfp inh – inhibitors of Bacillus subtilis Sfp phosphopantetheinyl transferase; Biochemical Sfp PPTase activity, qHTS; 310,000 compounds, 3.5% hits; Potency, µM, without a hit: largest response in the series, negative = inhibition, hits mostly inhibitors;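 further: the enzyme is Sfp with the accession as filed and its product quenches rhodamine fluorescence; 0% = enzyme reaction without inhibitor and -100% = no enzyme wells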
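Reaction rates are the 30-min fluorescence difference (ex 525, em 598 nm) in wells containing 15 nM Sfp, 5 uM rhodamine-CoA and 12.5 uM BHQ-2-YbbR at pH 7.6 with 10 mM MgCl2.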
PLK1 PBD inh – PLK1 (human) polo-box domain binding inhibition | Plk1 PBD binding of FITC phosphopeptide, fluorescence polarization | P53350 | 360,000 compounds, 2.8% hits | Potency, µM, for inactives: max response, negative = inhibition, usual class: inhibitors; further: series mostly up to about 57 µM; on the % scale 0 is the no-effect control and ±100 the full control effect; nearly all actives have a fitted effect of over 65% in size
HP1b chromo inh – blocks HP1-beta chromodomain binding to methylated histone tails; AID 540317; AlphaScreen HP1-beta / biotin-H3K9me3 peptide binding; Potency, µM (top dose mostly 114 µM), for inactives: top-dose activity change, negative = inhibition, most hits filed as inhibitors; 390,000 compounds, 0.56% hits; P83916; further: nearly all actives have a fitted effect of over 70% in size
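HP1-beta protein (50 nM final) preincubated 30 min at room temperature with biotinylated H3(1-18)K9me3 peptide (50 nM) in PBS pH 7.4, 0.01% Tween-20, then compound added for 30 min. AlphaScreen streptavidin donor/nickel chelate acceptor beads (10 ug/mL final), 30 min dark, luminescence read.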
BAZ2B block – BAZ2B (human) inhibition | Potency, µM (highest dose often 114 µM), without a hit: at the top dose activity change, negative = inhibition, most hits filed as inhibitors | AlphaScreen BAZ2B-H3K14Ac peptide displacement | Q9UIF8 | 360,000 compounds, 4.4% hits; further: on the % scale 0 is the no-effect control and ±100 the full control effect; nearly all actives have a fitted effect of over 60% in size
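AlphaScreen displacement: compounds (up to 110uM) incubated 30 min at room temperature with a preformed 50 nM BAZ2B/50 nM biotinylated H3K14Ac peptide complex in PBS pH 7.4 with Tween-20. Donor and acceptor beads at 10 ug/mL final added, 20 min light-protected before reading.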
JMJD2A Tudor inh – inhibitors of human JMJD2A Tudor domain. 390,000 compounds, 4.4% hits. AID 504339. AlphaScreen JMJD2A-Tudor / H3K4me3 peptide binding. Potency, µM (doses to about 114 µM), for the others: top-dose activity change, negative = inhibition, usual class: inhibitors; further: on the % scale 0 is the no-effect control and ±100 the full control effect; nearly all actives have a fitted effect of over 50% in size
Numbers without * were called inactive; ? = inconclusive; . = not tested or not shown; [ ] = another dose, or the depositor's remark. Most compounds without a hit are left out; they make up all but 12% or so of the library. The call rests on the fitted dose curve; in most records, active means well fitted curve in the direction sought with a large enough effect; inconclusive means small, poorly fitted or top-dose-only effect, or another doubt; inactive means no such curve, though single readings can be large; an effect the other way counts as inactive or inconclusive. Potency means the concentration at half of the fitted maximal effect.

SMILES	G9a inh	Sfp inh	PLK1 PBD inh	HP1b chromo inh	BAZ2B block	JMJD2A Tudor inh
CCOc1ccccc1N(C)C(=O)c1ccc2c(=O)n3c(nc2c1)CCCCC3	.	17%	24µM*	1%	-6%	-28%
O=C(/C=C/c1cccc([N+](=O)[O-])c1)N1CCN(c2ccccc2F)CC1	-10%[59 µM]	-20%	-10%	29%	-35%	-17%[57.1 µM]
CCc1ccc(C(=O)CSc2nc3cc(S(=O)(=O)N4CCOCC4)ccc3n2CC)cc1	45µM*	?	-19%	?	-11%	-16%
Cc1ccc(CNC(=O)c2cn(C)c(=O)c3c2c2ccccc2n3C)o1	1%[12.7 µM]	22µM*	-11%	-9%	5%	-19%
CCCCn1c(CCC(=O)O)nc2cc(S(=O)(=O)N(C)C)ccc21	5%	13%	6%	18%	-11%	-1%
CCCOc1cccc(C2c3c(oc4ccc(F)cc4c3=O)C(=O)N2Cc2ccc3c(c2)OCO3)c1 (centres undefined)	7%[59 µM]	.	.	21%	-4%	-14%
CCCCCCOc1ccc(/C=C/C(=O)Nc2sc3c(c2C(=O)OC)CCC3)cc1OC	-57%[59 µM]	.	.	23%	0%	-4%
CC(=O)c1sc(NC(=O)C2CC(=O)N(Cc3ccccc3)C2)nc1-c1ccccc1 (centres undefined)	56µM*	.	-13%	-8%	-6%	-33%
O=C(COC(=O)C1C2CC3OC(=O)C1C3C2)Nc1ccccc1 (centres undefined)	50µM*	11%	-18%	7%	7%	-4%
CCCCCCC(=O)N1C/C=C\C(c2ccc(OC)cc2)N(Cc2ccc(F)cc2)C(=O)C1Cc1ccccc1 (centres undefined)	.	-10%	.	19%	.	-30%
Cn1c(SCC(=O)c2ccccc2)nnc1-c1cnccn1	20µM*	?	-8%	?	?	25µM*
NC(C(=O)O)c1nn[nH]n1 (centres undefined)	.	-7%	.	-15%	.	10µM*
COc1ccc(Oc2ncc3nc(-c4cn(C)c5ccccc45)c(=O)n(C4CC4)c3n2)cc1	-5%[0.501 µM]	-2%	.	.	.	.
COc1cc(OC)c(N(C)C(=O)c2sc3nc4n(c(=O)c3c2C)CCCC4)cc1Cl	?	.	.	129%	-5%	21%
O=C(/C=C/c1ccco1)N(Cc1ccc(Cl)cc1)C1CCS(=O)(=O)C1 (centres undefined)	45µM*	25µM*	?	-13%	-28%	-20%
Oc1ccc(N2CCN(Cc3c(-c4ccccc4)nc4ccccn34)CC2)cc1	10µM*	25µM*	-5%	?	?	14µM*
C/C=C/c1ccc(OCCCCNCc2ccco2)c(OC)c1	11µM*	-24%	-5%	?	40µM*	22µM*
O=C(CCCCCN1C(=O)c2ccccc2C1=O)Nc1ccc(C(=O)O)cc1	8%	3%	-7%	30%	-8%	-6%
c1ccc(CNc2nc(N3CCOCC3)nc(N3CCOCC3)n2)cc1	-3%[59 µM]	10%	-6%	14%	10%	-21%
Cc1nc2[nH]c(=O)n(O)c(=O)c2s1	.	.	0%	8%	.	7.9µM*
C#CCOCCOCCOCCNc1nc(N2CCOCC2)nc(N2CCN(C(=O)[C@H](CC(N)=O)n3cc(C(N)[C@@H](C)CC)nn3)CC2)n1 (some centres undefined)	.	.	-14%	25%	.	-31%
COc1cc(OC)c(N(C)C(=O)c2cn(C)c(=O)c3cc(OC)c(OC)cc23)cc1Cl	-35%	-2%	-18%	17%	-6%	-9%
CC(C)C(=O)c1cn(CC(=O)NCc2ccc3c(c2)OCO3)c2ccccc12	2%[59 µM]	10%	24µM*	-17%	10%	1%[11.4 µM]
CCc1nnc(NC(=O)CN2CCN(c3cccc(OC)c3)CC2)s1	14µM*	-7%	-8%	14%	-10%	-23%
